According to the supplement of paper PMC7411054:
Where a name gives a salt, the structure may show the parent alone.

Tests used:
Details in all cases: treatment time: 24 h
[1] = system: A549-ACTB-RAB5A; experiment: lowest phenotypically active concentration; higher = less potent
Procedure, shortened: (§1)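 After 24 h at 0.3, 1, 3 or 9 µM, with four wells per treatment, fifteen gene-edited A549, HepG2 and WPMY1 reporter lines carrying BFP, GFP and RFP/FusionRed were imaged live. Each well's live-cell features were expressed relative to solvent control wells. Deviation required ≥3 of 4 wells past the 95th percentile of control Euclidean distances, and reproducibility a median replicate Pearson correlation over the 95th percentile of non-replicates. Phenotypic activity rested on both.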

[2] = system: A549-CANX-COX4; experiment: as above
Procedure, shortened: as §1

[3] = system: A549-GM130-SQSTM1; experiment: as above
Procedure, shortened: as §1

[4] = system: A549-TP53BP1-CLTA; experiment: as above
Procedure, shortened: as §1

[5] = system: A549-TUBA1B-RELA; experiment: as above
Procedure, shortened: as §1

[6] = system: HepG2-TP53BP1-CLTA; experiment: as above
Procedure, shortened: as §1

[7] = system: A549-ACTB-RAB5A; experiment: phenotypically active (imaging signature differs from DMSO and reproducible) at any of 0.3-9 uM (binary (1 = active, 0 = inactive)); higher = active
Procedure, shortened: as §1

[8] = system: A549-CANX-COX4; experiment: as above
Procedure, shortened: as §1

[9] = system: A549-GM130-SQSTM1; experiment: as above
Procedure, shortened: as §1

[10] = system: A549-TP53BP1-CLTA; experiment: as above
Procedure, shortened: as §1

[11] = system: A549-TUBA1B-RELA; experiment: as above
Procedure, shortened: as §1

[12] = system: HepG2-ACTB-RAB5A; experiment: as above
Procedure, shortened: as §1

[13] = system: HepG2-CANX-COX4; experiment: as above
Procedure, shortened: as §1

[14] = system: HepG2-GM130-SQSTM1; experiment: as above
Procedure, shortened: as §1

[15] = system: HepG2-TP53BP1-CLTA; experiment: as above
Procedure, shortened: as §1

[16] = system: HepG2-TUBA1B-RELA; experiment: as above
Procedure, shortened: as §1

[17] = system: WPMY1-CANX-COX4; experiment: as above
Procedure, shortened: as §1

[18] = system: WPMY1-GM130-SQSTM1; experiment: as above
Procedure, shortened: as §1

[19] = system: WPMY1-TP53BP1-CLTA; experiment: as above
Procedure, shortened: as §1

[20] = system: WPMY1-TUBA1B-RELA; experiment: as above
Procedure, shortened: as §1

Cc1ccc(-n2nc(C(C)(C)C)cc2NC(=O)Nc2ccc(OCCN3CCOCC3)c3ccccc23)cc1
9 µM: lowest phenotypically active concentration [2] | lowest phenotypically active concentration [4]
3 µM: lowest phenotypically active concentration [1] | lowest phenotypically active concentration [3] | lowest phenotypically active concentration [5] | lowest phenotypically active concentration [6]
active: phenotypically active [7] 1 | phenotypically active [8] 1 | phenotypically active [9] 1 | phenotypically active [10] 1 | phenotypically active [11] 1 | phenotypically active [12] 1 | phenotypically active [13] 1 | phenotypically active [14] 1 | phenotypically active [15] 1 | phenotypically active [16] 1 | phenotypically active [17] 1 | phenotypically active [18] 1 | phenotypically active [19] 1 | phenotypically active [20] 1

CCC(=O)N1CCN(c2ccc(-n3c(=O)ccc4cnc5ccc(-c6cnc7ccccc7c6)cc5c43)cc2C(F)(F)F)CC1 [Torin 1]
active: phenotypically active [7] 1 | phenotypically active [8] 1 | phenotypically active [9] 1 | phenotypically active [10] 1 | phenotypically active [11] 1 | phenotypically active [12] 1 | phenotypically active [13] 1 | phenotypically active [14] 1 | phenotypically active [15] 1 | phenotypically active [16] 1 | phenotypically active [17] 1 | phenotypically active [18] 1 | phenotypically active [19] 1 | phenotypically active [20] 1
≤ 0.3 µM: lowest phenotypically active concentration [1] | lowest phenotypically active concentration [2] | lowest phenotypically active concentration [3] | lowest phenotypically active concentration [4] | lowest phenotypically active concentration [5] | lowest phenotypically active concentration [6]

COc1c(Nc2cc(C)[nH]n2)nc(Sc2ccc(S(=O)(=O)Cc3cccc([N+](=O)[O-])c3F)cc2F)nc1N1CCOCC1 [Centrinone]
active: phenotypically active [7] 1 | phenotypically active [8] 1 | phenotypically active [9] 1 | phenotypically active [10] 1 | phenotypically active [11] 1 | phenotypically active [12] 1 | phenotypically active [13] 1 | phenotypically active [14] 1 | phenotypically active [15] 1 | phenotypically active [16] 1 | phenotypically active [17] 1 | phenotypically active [18] 1 | phenotypically active [19] 1 | phenotypically active [20] 1
3 µM: lowest phenotypically active concentration [1] | lowest phenotypically active concentration [2] | lowest phenotypically active concentration [4] | lowest phenotypically active concentration [5] | lowest phenotypically active concentration [6]
1 µM: lowest phenotypically active concentration [3]

O=C(Cc1ccc(-c2ccc(OCCN3CCOCC3)cc2)cn1)NCc1ccccc1
≤ 0.3 µM: lowest phenotypically active concentration [1] | lowest phenotypically active concentration [2] | lowest phenotypically active concentration [3] | lowest phenotypically active concentration [4] | lowest phenotypically active concentration [5] | lowest phenotypically active concentration [6]
active: phenotypically active [7] 1 | phenotypically active [8] 1 | phenotypically active [9] 1 | phenotypically active [10] 1 | phenotypically active [11] 1 | phenotypically active [12] 1 | phenotypically active [13] 1 | phenotypically active [14] 1 | phenotypically active [15] 1 | phenotypically active [16] 1 | phenotypically active [17] 1 | phenotypically active [18] 1 | phenotypically active [19] 1 | phenotypically active [20] 1

O=C(CCCCCN1C(=O)c2cccc3cccc(c23)C1=O)NO [Scriptaid]
1 µM: lowest phenotypically active concentration [2] | lowest phenotypically active concentration [4]
active: phenotypically active [7] 1 | phenotypically active [8] 1 | phenotypically active [9] 1 | phenotypically active [10] 1 | phenotypically active [11] 1 | phenotypically active [12] 1 | phenotypically active [13] 1 | phenotypically active [14] 1 | phenotypically active [15] 1 | phenotypically active [16] 1 | phenotypically active [17] 1 | phenotypically active [18] 1 | phenotypically active [19] 1 | phenotypically active [20] 1
≤ 0.3 µM: lowest phenotypically active concentration [1] | lowest phenotypically active concentration [3] | lowest phenotypically active concentration [5] | lowest phenotypically active concentration [6]

Nc1ccn([C@@H]2O[C@H](CO)[C@@H](O)[C@@H]2O)c(=O)n1 [cytarabine]
≤ 0.3 µM: lowest phenotypically active concentration [1] | lowest phenotypically active concentration [2] | lowest phenotypically active concentration [3] | lowest phenotypically active concentration [4] | lowest phenotypically active concentration [5] | lowest phenotypically active concentration [6]
active: phenotypically active [7] 1 | phenotypically active [8] 1 | phenotypically active [9] 1 | phenotypically active [10] 1 | phenotypically active [11] 1 | phenotypically active [12] 1 | phenotypically active [13] 1 | phenotypically active [14] 1 | phenotypically active [15] 1 | phenotypically active [16] 1 | phenotypically active [17] 1 | phenotypically active [18] 1 | phenotypically active [19] 1 | phenotypically active [20] 1

CN(C)C1CCN(C(=O)c2ccc(NC(=O)Nc3ccc(-c4nc(N5CCOCC5)nc(N5CCOCC5)n4)cc3)cc2)CC1
≤ 0.3 µM: lowest phenotypically active concentration [1] | lowest phenotypically active concentration [2] | lowest phenotypically active concentration [3] | lowest phenotypically active concentration [4] | lowest phenotypically active concentration [5] | lowest phenotypically active concentration [6]
active: phenotypically active [7] 1 | phenotypically active [8] 1 | phenotypically active [9] 1 | phenotypically active [10] 1 | phenotypically active [11] 1 | phenotypically active [12] 1 | phenotypically active [13] 1 | phenotypically active [14] 1 | phenotypically active [15] 1 | phenotypically active [16] 1 | phenotypically active [17] 1 | phenotypically active [18] 1 | phenotypically active [19] 1 | phenotypically active [20] 1

Cc1cc(Nc2cc(C)c(C#N)c(NC(C)CCCC(C)(C)O)n2)n[nH]1 (stereo not given) [TC-A 2317 hydrochloride]
active: phenotypically active [7] 1 | phenotypically active [8] 1 | phenotypically active [9] 1 | phenotypically active [10] 1 | phenotypically active [11] 1 | phenotypically active [12] 1 | phenotypically active [13] 1 | phenotypically active [14] 1 | phenotypically active [15] 1 | phenotypically active [16] 1 | phenotypically active [17] 1 | phenotypically active [18] 1 | phenotypically active [19] 1 | phenotypically active [20] 1
1 µM: lowest phenotypically active concentration [1] | lowest phenotypically active concentration [2] | lowest phenotypically active concentration [3] | lowest phenotypically active concentration [4] | lowest phenotypically active concentration [5]
≤ 0.3 µM: lowest phenotypically active concentration [6]

C=CC(=O)Nc1cccc(Nc2nc(Nc3ccc(OCCOC)cc3)ncc2F)c1
active: phenotypically active [7] 1 | phenotypically active [8] 1 | phenotypically active [9] 1 | phenotypically active [10] 1 | phenotypically active [11] 1 | phenotypically active [12] 1 | phenotypically active [13] 1 | phenotypically active [14] 1 | phenotypically active [15] 1 | phenotypically active [16] 1 | phenotypically active [17] 1 | phenotypically active [18] 1 | phenotypically active [19] 1 | phenotypically active [20] 1
3 µM: lowest phenotypically active concentration [1] | lowest phenotypically active concentration [2] | lowest phenotypically active concentration [4]
9 µM: lowest phenotypically active concentration [3] | lowest phenotypically active concentration [5] | lowest phenotypically active concentration [6]

CO[C@@H]1[C@H](N(C)C(=O)c2ccccc2)C[C@H]2O[C@]1(C)n1c3ccccc3c3c4c(c5c6ccccc6n2c5c31)C(=O)NC4
active: phenotypically active [7] 1 | phenotypically active [8] 1 | phenotypically active [9] 1 | phenotypically active [10] 1 | phenotypically active [11] 1 | phenotypically active [12] 1 | phenotypically active [13] 1 | phenotypically active [14] 1 | phenotypically active [15] 1 | phenotypically active [16] 1 | phenotypically active [17] 1 | phenotypically active [18] 1 | phenotypically active [19] 1 | phenotypically active [20] 1
≤ 0.3 µM: lowest phenotypically active concentration [1] | lowest phenotypically active concentration [2] | lowest phenotypically active concentration [3] | lowest phenotypically active concentration [4] | lowest phenotypically active concentration [5] | lowest phenotypically active concentration [6]

NC(=O)Nc1sc(-c2ccc(F)cc2)cc1C(N)=O
9 µM: lowest phenotypically active concentration [4] | lowest phenotypically active concentration [6]
3 µM: lowest phenotypically active concentration [1] | lowest phenotypically active concentration [2] | lowest phenotypically active concentration [3] | lowest phenotypically active concentration [5]
active: phenotypically active [7] 1 | phenotypically active [8] 1 | phenotypically active [9] 1 | phenotypically active [10] 1 | phenotypically active [11] 1 | phenotypically active [12] 1 | phenotypically active [13] 1 | phenotypically active [14] 1 | phenotypically active [15] 1 | phenotypically active [16] 1 | phenotypically active [17] 1 | phenotypically active [18] 1 | phenotypically active [19] 1 | phenotypically active [20] 1
